# Bioassay records (PubChem BioAssay)
# CRFR2-BP antag – antagonists of CRF-BP/CRF-R2 complex, primary screen, cell-based, HEK293, calcium dye fluorescence, uHTS; AID 588475, 2011; inhibition, % at 11.8 µM; CRF-induced calcium fluorescence; 0.59% of 350,000 active;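 active = inhibition of the ligand-induced calcium signal above about 50% at the single tested concentration, limit read from the data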
# CRFR2-BP ag – agonists of CRF-BP/CRF-R2 complex, primary screen, cell-based, HEK293, calcium dye fluorescence, uHTS. CRF-binding protein / CRF receptor 2 complex (human). calcium dye fluorescence (FLIPR); percent of saturating CRF peptide response. activation, % at 13.2 µM. 0.46% of 350,000 active. AID 588473, 2011;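 active = activation of at least 50%, plus an integration ratio under a set limit after plate pattern correction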
# Cardiac RTF inh – cardiac RTF calcium sensitivity inhibitors, primary screen, biochemical, IANBD-TnC fluorescence, EC70 calcium; AID 493244, 2011; inhibition, % at 7.15 µM; IANBD-labeled cardiac RTF, Ca2+ fluorescence; 0.12% of 340,000 active; Troponin I, cardiac muscle (Homo sapiens) + Troponin T, cardiac muscle (Homo sapiens) + …;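 active = inhibition above the mean inhibition of all tested compounds plus 3 SD, cut at about 17% in these data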;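 note: assay run at fixed EC70 calcium of 1.6 mM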
# Myeloid diff MLP – induction of myeloid progenitor differentiation, primary screen, cell-based, flow cytometry, MLPCN library. calls only at 10 µM. 1% of 360,000 active. ER-HoxA9 myeloid progenitors, lysozyme-GFP differentiation. AID 624256, 2012;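 active = normalized GFP-positive differentiation at or above the plate's own cutoff, the solvent-only control mean plus 3 SD; inconclusive = no clear call, values can overlap the other calls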;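 note: cells exposed to compound for four days before flow analysis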
# RTF Ca sens act – cardiac RTF calcium sensitivity activators, primary screen, biochemical, IANBD-TnC fluorescence, EC20 calcium | IANBD-labeled TnC RTF fluorescence at EC20 calcium; 0% EC20 calcium, 100% full calcium | activation, % at 7.2 µM | 0.24% of 340,000 active | AID 493008, 2010;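 active = activation above the mean over all tested compounds plus 3 SD, cut at about 30% in these data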;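 note: rise in fluorescence read as greater calcium sensitivity of cardiac thin filaments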
# Hits are given with their value; n = inactive; u = inconclusive; x = no result given; + = active, no number. The list is not random: actives were taken first. Their share in the collection is about 2.2%.
SMILES,CRFR2-BP antag,CRFR2-BP ag,Cardiac RTF inh,Myeloid diff MLP,RTF Ca sens act
Cc1ccc(-n2c(SCC(=O)Nc3ccc(C(=O)O)cc3)nnc2-c2ccncc2)cc1,n,n,n,n,n
COc1ccc(CN2CCS(=O)(=O)CC2)cc1OC,64,n,n,n,n
O=C1/C(=C/c2ccc(O)c([N+](=O)[O-])c2)SC(=S)N1Cc1ccccc1,108,n,n,n,n
CCCCNS(=O)(=O)c1ccc(NC(=O)c2c(-c3ccccc3Cl)noc2C)cc1,n,n,n,n,n
COc1ccc(CNC(=O)CSc2ncn[nH]2)cc1OC,n,n,n,+,n
NNC(=O)c1oc2nc(-c3ccc(Cl)cc3)cc(-c3ccccc3)c2c1N,n,n,n,+,n
C#CCSc1nnc(-c2cccc3ccccc23)o1,n,n,n,+,n
COc1cccc2sc(NNC(=O)C3=COCCO3)nc12,n,n,n,+,n
COc1cc(NC(=O)CSc2nccc(C)n2)c(C(=O)O)cc1OC,n,n,n,n,n
COCCn1c(C)cc(C(=O)COC(=O)/C=C/c2c(C)nn(C3CCS(=O)(=O)C3)c2Cl)c1C (stereo not drawn),n,n,n,n,n
O=C(c1ccc2snnc2c1)N1CCN(c2ccccn2)CC1,78.9,n,n,n,n
Nc1nonc1-n1nnc(C(=O)N/N=C/c2ccccc2)c1CSc1ccc(Cl)cc1,n,110,n,n,n
COc1ccc(-c2noc(CCC(=O)Nc3cccnc3)n2)cc1,n,n,n,+,n
O=C(NC1CC1)c1ccc(-c2cnc3cccnn23)cc1,x,x,x,n,x
CCCCN1CCNC[C@@H]1Cc1ccc(O)cc1,n,n,n,+,n
CCOC(=O)C1=C(O)/C(=C/c2ccc(OCC(=O)O)c(OC)c2)SC1=Nc1ccc(OCC)cc1,n,n,n,n,n
Cc1cccc(N(Cc2ccccc2)C(=O)CSC(C)C(=O)Nc2cc(C)on2)c1 (stereo not drawn),n,n,n,n,n
CCN(CC)Cc1c(C)[nH]c2ccc(NC(C)=O)cc2c1=O,67,n,x,n,x
Cc1cc(C)cc(NC(=O)Cn2nnc(C(=O)NCc3ccc(F)cc3)c2N)c1,76,n,n,u,n
CC(=O)Nc1ccc(C(=O)Nc2ccc(S(=O)(=O)N3CCCCC3)cc2)cc1,n,n,n,n,n
COc1cc(/C=C2\SC(=O)N(Cc3ccc(Cl)cc3)C2=O)cc([N+](=O)[O-])c1O,55,n,n,n,n
O=C(CCCN=C1NS(=O)(=O)c2ccccc21)OCc1cc([N+](=O)[O-])cc2c1OCOC2,n,n,n,+,n
CCOC(=O)C1=C(CSc2nc3c(cc2C#N)CCC3)OC(N)=C(C#N)C1c1ccccc1 (stereo not drawn),n,n,n,n,n
NNC(=O)c1csc(-c2cccc(C(F)(F)F)c2)n1,n,n,n,+,n
CC(C)(C)N(Cc1ccccc1)C(=O)COC(=O)C1CC(=O)N(Cc2ccccc2)C1 (stereo not drawn),n,n,n,n,n
SMILES,CRFR2-BP antag,CRFR2-BP ag,Cardiac RTF inh,Myeloid diff MLP,RTF Ca sens act
Cc1cccc2c(CCNC(=O)c3ccc([N+](=O)[O-])cc3)c[nH]c12,56.9,n,n,n,n
CCOc1ccccc1CNC(=O)C1CCCN(c2ncnc3c2nc2n3CCCCC2)C1 (stereo not drawn),n,n,n,n,n
CCC(C)N(C(=O)Cn1nnc(-c2ccc(Cl)cc2)n1)C1CCS(=O)(=O)C1 (stereo not drawn),n,n,n,n,n
N#Cc1cc([N+](=O)[O-])ccc1NC(=O)COC(=O)CC1CCCC1,n,n,x,x,x
COc1ccc(S(=O)(=O)N2CCCCCC2)cc1C(=O)N(C)Cc1ccc(Cl)cc1Cl,n,104.2,n,n,n
COc1ccccc1Nc1nc(Cl)c(C=O)s1,n,n,n,+,n
O=C(CN1C(=O)CC(c2ccccc2)=Nc2ccccc21)NCc1ccccc1,n,n,n,n,n
Cc1ccc(C2C=C(c3ccccc3)Nc3nc(N4C(=O)CCC4=O)nn32)cc1 (stereo not drawn),n,81,x,n,x
COc1cc2cccc(OC)c(=O)c2c(O)c1OC,n,n,n,n,n
COC(=O)c1ccc2c(c1)C(C)(C)C(/C=C/c1ccc(O)cc1)=[N+]2C,n,51.2,n,x,n
O=C(O)CCNC(=O)OCC1c2ccccc2-c2ccccc21,59.7,n,n,n,n
Cc1cccc(N(Cc2cc3ccccc3[nH]c2=O)C(=O)c2cccs2)c1,n,n,n,n,n
CCC1(c2ccccc2)NC(=O)N(CC(=O)N2CCc3ccccc32)C1=O (stereo not drawn),n,n,n,n,n
Cc1ccc(C(=O)N/C(=C\c2ccc(-c3ccc([N+](=O)[O-])cc3)o2)C(=O)NC2CCS(=O)(=O)C2)cc1 (stereo not drawn),n,95,n,n,n
COc1ccc(OC)c(-c2c3cc(O)c(=O)cc-3oc3cc(O)c(O)cc23)c1,n,145.3,n,n,+
Cc1ccc(-c2nc3c(Cl)cc(Cl)cc3c(=O)n2O)cc1,n,66,n,n,n
C=CCOc1cccc(CNc2ccc3[nH]c(=O)[nH]c3c2)c1,91.5,n,n,n,n
CC(C)NC(=O)NC(=O)COC(=O)/C=C/c1ccccc1[N+](=O)[O-],n,n,n,n,n
O=C(NCc1ccccn1)C(=O)Nc1cc2c3c(c1)CC(=O)N3CCC2,n,n,n,n,n
COc1cccc(CN2CCN(C(=O)C3CCC(=O)N(C4CCCC4)C3)CC2)c1 (stereo not drawn),n,n,n,n,n
CN(C)c1ccc2c(c1)OC(N)=C(C#N)C2c1cccc(F)c1 (stereo not drawn),n,79.2,n,u,72.8
O=C(O)c1ccccc1N/N=C/C1=C(N2CCOCC2)C(=C\c2ccccc2)/CC1,n,n,n,n,n
CCOc1ccccc1CNn1nnnc1N,n,n,n,+,n
CCCN1CCC(C)(C(=O)Nc2cccc(OC(C)C)c2)C1 (stereo not drawn),x,x,x,n,x
Cc1ccc(CNC(=O)COc2ccc(S(=O)(=O)N3CCCC3)cc2)cc1,n,n,n,n,n
SMILES,CRFR2-BP antag,CRFR2-BP ag,Cardiac RTF inh,Myeloid diff MLP,RTF Ca sens act
COC(=O)c1ccc(NC(=O)C(=O)N2CCN(C(=S)Nc3cccc(OC)c3)CC2)cc1,n,n,n,n,n
Cc1oc2cc3oc(=O)c(CCC(=O)N[C@H](C(=O)O)C(C)C)c(C)c3cc2c1C,n,n,n,n,n
COc1ccc(S(=O)(=O)N2CCCCCC2)cc1NC(=O)CN(C)Cc1ccc2c(c1)OCO2,n,n,n,+,n
Cc1ccc(N/N=C(\C#N)C(N)=S)c(C)c1,n,60.4,n,n,n
COc1ccc(CNC(=O)CN(Cc2ccc(Cl)cc2)S(=O)(=O)c2ccccc2)cc1,n,n,n,+,n
N#Cc1ccc(-c2nc3cc(Cl)ccc3c(=O)n2O)cc1,n,n,n,n,n
